# In PubChem BioAssay (NCI):
# Compounds without any hit were thinned out: in the full panel of roughly 79,000, 15% have a hit. Values without a mark were called inactive. Activity calls are given as the source filed them. No stated cut-off is given here; in the data, active means growth inhibition above about 70%; inactive means the rest.
# Assay: NCI Yeast Anticancer Drug Screen. Data for the sgs1 mgt1 strain (AID 161);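 further: 0% = growth of cultures given vehicle only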
# Conditions: S. cerevisiae sgs1 mgt1 strain, at 50.0 µM, hits give high values
# In short: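 Genetically altered yeast, compound exposure, growth inhibition relative to vehicle.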
row,Structure (SMILES),growth inhibition
1,CC(O)C1CC1 (stereo not given),9.3%
2,CCOC(=O)CCC(NC(=O)c1ccc(Nc2nc3ccccc3nc2C(=O)OCC)cc1)C(=O)OCC (stereo not given),9.1%
3,CC(C)C(=O)Nc1ccccc1-c1ccccc1,-9.35%
4,O=S(=O)(NCCNS(=O)(=O)c1ccccc1)c1ccccc1,10.5%
5,Nc1cc(=S)nc(N)[nH]1,22.4%
6,CC[N+](C)(CC)c1cccc(OC(=O)Nc2ccc(OC)cc2)c1,3.35%
7,CC(=O)Nc1nc2nccn2c(=O)[nH]1,-6.5%
8,O=S1(=O)C=Cc2ccccc2CC1,-22.4%
9,C=CCOC(=O)/C=C\C(=O)OCC=C,6.8%
10,COc1ccc(OC)c2cc3c(cc12)C(=O)c1ccccc1C3=O,25.2%
11,Nc1ccc(S(=O)(=O)CC(=O)N2CCOCC2)cc1,8.3%
12,Cc1cc(N(CCC#N)CCC#N)ccc1/C=C(\N=[N+]=[N-])C(=O)NC(=O)COc1ccccc1,4.7%
13,O=c1[nH]c2cc(Cl)ccc2nc1/C=C(\O)c1cccc2ccccc12,28.6%
14,Cc1cccnc1Nc1ncccc1C,10.9%
15,C[N+]([O-])=C(c1ccccc1)c1ccccc1,-9.4%
16,Cc1c(C2CCSc3ccccc3N2)sc2ccccc12 (stereo not given),11.3%
17,CCOC(=O)c1[nH]c(Cc2[nH]c(Cc3[nH]c(C(=O)OCC)c(C)c3C(=O)OCC)c(C(=O)OCC)c2C)c(C(=O)OCC)c1C,45.2%
18,Cc1ccc(-c2cc(=O)c3cc(C)c(C)c(C(=O)O)c3o2)cc1C,30.5%
19,CC(C)OC(=O)c1cccnc1,7.05%
20,CC(C)=C1CCC/C1=N\Nc1ccc([N+](=O)[O-])cc1[N+](=O)[O-],0.15%

row,Structure (SMILES),growth inhibition
1,C1=Cc2ccccc2Nc2ccccc21,-10.8%
2,COc1ccc(/C=C(\CC(=O)c2ccc(Cl)cc2)C(=O)O)cc1,6.6%
3,CC1(c2ccc(Cl)cc2)NC(=O)NC1=O (stereo not given),-7.65%
4,CC(=O)Oc1ccc([N+](=O)[O-])cc1,27.4%
5,CC1(C)N=C(N)N=C(N)N1c1cccc(CSc2ccccc2)c1,-20.8%
6,O=Nc1ccc(Br)cc1,-11.7%
7,O=C(OC1CCc2ccccc2C1)c1ccc(N=Nc2ccccc2)cc1 (stereo not given),20.7%
8,CN(/N=C/c1ccccc1)c1nnnn1-c1ccccc1,-5.85%
9,O=C(Nc1ccccn1)c1ccccc1,15.6%
10,CCCCOC(=O)NC(=O)c1cc2cccc(OC)c2oc1=O,14.4%
11,Cc1nnc2n(c1=O)CCN2C,12.3%
12,Cc1ccc(N=C(C(=O)c2ccccc2)C(Nc2ccc(C)cc2)C(=O)c2ccccc2)cc1 (stereo not given),17.8%
13,CCCCN(CCCC)CC(O)c1c2cccc(Cl)c2cc2c(Cl)cccc12 (stereo not given),78.6% (active)
14,CC(c1ccccc1)n1cnc2c(N(CCO)CCO)ncnc21 (stereo not given),9.45%
15,CCOC1([N+](=O)[O-])c2ccccc2-c2nc3ccccc3cc21 (stereo not given),74% (active)
16,O=C(Nc1ccc(Br)cc1)C(=O)C(C(=O)c1ccc(Cl)c(Cl)c1)C1OC(=O)c2ccccc21 (stereo not given),36.6%
17,Cc1ccc(-n2[nH]nc(C#N)c2=O)cc1,-23.9%
18,FC(F)(F)c1nnc(-c2ccccc2)nn1,-11.4%
19,C=CCOC(C)OCC=C,-1.35%
20,COc1ccc(COC(=O)NC2CCCCC2)cc1OC,25.1%
